According to PubChem BioAssay AID624417 (National Center for Advancing Translational Sciences (NCATS), 2012):
About 6,400 (1.6%) of roughly 410,000 compounds were called active. Inconclusive results (about 20%) are left out. The call rests on the fitted dose curve; in most records, active means well fitted inhibition curve with a large enough effect; inconclusive means small, poorly fitted or top-dose-only effect; inactive means no such curve, though single readings can be large or run the other way. The full list was thinned out, with actives kept by preference.

target: Glucagon-like peptide 1 receptor (Homo sapiens) (UniProt P43220); assay: qHTS of GLP-1 Receptor Inverse Agonists (Inhibition Mode); details: HEK293 GLP-1R CRE-luciferase, luminescence, 24 h, GLP-1R form is constitutively active; series mostly up to 38.3 µM; further: nearly all actives have a fitted effect of over 55% in size
Summary of the method: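 Stable HEK293 clone (constitutively active GLP-1R + cAMP-response luciferase); 200 cells/uL plated, 12 h pre-culture, compound 24 hr, 37 deg C/5% CO2; detection reagent 12 min RT; luminescence.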
On the % scale 0 is the no-effect control and ±100 the full control effect; potency means the concentration at half of the fitted maximal effect.

Sequence of Glucagon-like peptide 1 receptor (Homo sapiens) (P43220 whole entry, looked up): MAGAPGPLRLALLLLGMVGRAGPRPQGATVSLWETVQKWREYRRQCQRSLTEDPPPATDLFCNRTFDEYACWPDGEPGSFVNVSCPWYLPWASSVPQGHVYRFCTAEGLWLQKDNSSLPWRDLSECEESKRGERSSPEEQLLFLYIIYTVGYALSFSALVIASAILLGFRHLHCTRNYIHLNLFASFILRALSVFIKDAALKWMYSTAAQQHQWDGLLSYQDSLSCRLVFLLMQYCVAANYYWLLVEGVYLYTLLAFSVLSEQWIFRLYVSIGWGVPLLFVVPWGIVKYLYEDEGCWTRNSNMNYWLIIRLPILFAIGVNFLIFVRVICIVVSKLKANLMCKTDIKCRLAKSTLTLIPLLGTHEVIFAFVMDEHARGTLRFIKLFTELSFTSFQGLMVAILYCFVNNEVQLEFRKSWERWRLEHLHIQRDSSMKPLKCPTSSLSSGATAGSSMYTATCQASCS

Potency, active:
Cc1cc(Cl)ccc1NNC(=O)c1snnc1C 2 µM
Clc1ccc(COn2c(-c3ccc(Cl)cc3Cl)nc3ncccc32)cc1 10 µM
CCN(CC(=O)Nc1cc(Cl)ccc1C)C(=O)CSCc1ccccc1 12.6 µM
Cc1cccn2c(=O)c3cc(C(=O)NCCN4CCOCC4)c(=N)n(Cc4cccnc4)c3nc12 3.98 µM
O=C1[C@H]2[C@@H](c3ccc(C(F)(F)F)cc3)N[C@]3(CCCN(Cc4ccc(Cl)cc4)C3=O)[C@H]2C(=O)N1Cc1ccccc1 4.47 µM
CC(C)Cc1ccc(-c2cc3nc(NCc4cccc(Cl)c4)ccn3n2)cc1 2.82 µM
COc1ccccc1C(CNC(=O)c1cccc(NS(=O)(=O)c2ccc(Br)cc2)c1)N(C)C (configuration not stated) 10 µM
Cc1ccc(-c2cn3cc([N+](=O)[O-])ccc3n2)cc1 4.47 µM
Cc1ccc(NNC(=O)C2CCC2)cc1C 6.31 µM
Oc1ccccc1N1CCN(C(=S)NCc2ccccc2)CC1 11.2 µM
Cc1ccccc1NC(=O)CNc1ccccc1N1CCCCC1 7.94 µM
CCN(CC)CCNC(=O)c1sc2ncn(CC(=O)Nc3ccc(C)c(Cl)c3)c(=O)c2c1C 11.2 µM
Cc1ccc(S(=O)(=O)NCCC(=O)Nc2ccc(C)c(Cl)c2)cc1C 7.08 µM
O=C(NC(=S)Nc1ccccc1N1CCCCC1)c1ccc(F)cc1 12.6 µM
CC(C)N(C(=O)[C@H]1C[C@H](CC(=O)NC(C)(C)C)C(=O)N2CCc3c([nH]c4ccc(Cl)cc34)[C@]12C)C(C)C 11.2 µM
CCN(CC)C(=O)C1=C(C)N(Cc2ccc(C(C)(C)C)cc2)C(=O)C(CC(=O)NCc2cccc3ccccc23)C1 (configuration not stated) 11.2 µM
O=C(CSc1ccccc1)Nc1cc(Cl)ccc1Oc1ccccc1 11.2 µM
Cc1nc(N2CCC(C)CC2)c2c(C)c(C(=O)Nc3cc(F)ccc3C)sc2n1 10 µM
Cc1oc2c(F)c(F)c(F)c(F)c2c1S(=O)(=O)Nc1cccc(C(F)(F)F)c1 3.98 µM
CC(C)c1cc(C(=O)N/N=C/C(Br)=C/c2ccccc2)n[nH]1 8.91 µM
Cc1c(C)n(Cc2ccc(Cl)cc2)c2ccc(C(=O)NCCCN3CCOCC3)cc12 1.12 µM
COc1cccc(NC(=O)CN(C)C(=O)/C=C/c2cn(-c3ccccc3)nc2-c2cccs2)c1 7.94 µM
Cc1ccc(NC(=O)c2cccc(S(=O)(=O)N3CCCc4ccccc43)c2)nc1 7.94 µM

Potency, inactive:
CC(C)CN1C(=O)CN(S(C)(=O)=O)CC1(C)C(=O)NCc1ccccc1 (configuration not stated)
Cc1cc(C)cc(NC(=O)CSCc2cnn(-c3ccccc3)c2-n2cccc2)c1
N#Cc1ccc(-c2ccc3nccn3c2)cc1
CN(C)CCCn1c(SCCN2C(=O)c3ccccc3C2=O)nc2ccccc2c1=O
O=C(NCCN1CCOCC1)c1ccc2c(c1)N(Cc1cccc(Cl)c1)C(=O)c1ccccc1S2(=O)=O
CCC(C(=O)Nc1c(C)cccc1C)n1c(-c2cc(C)cs2)nc2ccccc21 (configuration not stated)
COc1ccc(NC(=O)CN(C)C(=O)/C=C/c2cn(Cc3ccccc3)nc2-c2cccnc2)cc1
Cc1cc(C)c2nc(N(CCN(C)C)C(=O)/C=C/c3cccs3)sc2c1
CC1(C(=O)NS(=O)(=O)c2cccc(OC(F)F)c2)CCN1C(=O)C1CC1 (configuration not stated)
COc1ccccc1N1CCC(N2CCN(CC(C)(C)C)C(CCO)C2)CC1 (configuration not stated)
CN(C)CCCNC(=S)N1CCC(c2nc3ccccc3[nH]2)CC1
COc1ccc(S(=O)(=O)N(C)C[C@H]2OCc3cnnn3CCCC(=O)N([C@H](C)CO)C[C@H]2C)cc1
CCCS(=O)(=O)N1CCC(CCOc2ccccc2)(C(=O)OCC)CC1
COc1ccc(NC(=O)CSc2nnnn2-c2cccc(OC)c2)cc1
O=C(NCc1ccccc1)C(c1ccc(F)cc1)N1CCN(C(=O)C2CCCO2)CC1 (configuration not stated)
COC(=O)c1ccc(CN2C(=O)NC(c3ccccc3)(c3ccccc3)C2=O)o1
CCN(CC)C(=O)C1CCCN(Cc2cccc(Cl)c2)C1 (configuration not stated)
O=C(COC(=O)c1ccc(S(=O)(=O)N2CCCCCC2)cc1)Nc1ccccc1C(F)(F)F
O=C(Cn1c(=O)nc(-c2ccccc2)c2cc(Cl)ccc21)NCc1ccc(Cl)cc1
C[C@@H]1CN([C@H](C)CO)C(=O)CCCn2nncc2CO[C@@H]1CN(C)C(=O)OCc1ccccc1
Cc1nc(C(F)(F)F)ccc1C(=O)N1CCC1(C)C(=O)NS(=O)(=O)c1ccccc1 (configuration not stated)
O=C(NN=Cc1ccccc1O)NN=Cc1ccccc1O
CCCc1c(-c2ccccc2F)ncn1Cc1ccccc1OC
Nc1ncnc2c1ncn2[C@@H]1O[C@H](C(=O)NS(=O)(=O)c2c(Cl)nc3sccn23)[C@@H](O)[C@H]1O
Cc1[nH]c2ccccc2c1C(=O)CSCC(=O)O
O=C(CN1C(=O)NC2(CCc3ccccc32)C1=O)NC1CCCCC1 (configuration not stated)
CC1(C(=O)NS(=O)(=O)Cc2cccc(Cl)c2)CCN1C(=O)Cc1ccc(Cl)cc1Cl (configuration not stated)
Cc1ccc(C)c(NC(=S)NNC(=O)c2csc(C)c2)c1
O=C(NCc1cccc(C(F)(F)F)c1)c1ccc2sc(COCCO)nc2c1
O=C(Nc1ccc2c(c1)OCCO2)C1c2ccccc2OCC(=O)N1Cc1ccccn1 (configuration not stated)
Cc1ccc(S(=O)(=O)N2C[C@]3(O)C[C@@H]4C(=O)N(c5ccccc5)C(=O)[C@@H]4C[C@]3(OC(=O)NC3CC3)C2)cc1
Cc1ccc(C)c(C(O)c2ncc(-c3cccc4ccccc34)[nH]2)c1 (configuration not stated)
COc1ccc(C(=O)NCCCN2CCOCC2)cc1Br
CCN(C(=O)Nc1cccc2ccccc12)c1ccccc1
C[C@@H]1CN([C@@H](C)CO)S(=O)(=O)c2ccc(-c3ccc(C(=O)N(C)C)cc3)cc2O[C@@H]1CN(C)Cc1ccccc1C(=O)O
CCN(CC)CCNC(=O)Cn1cnc2sc(C)c(S(=O)(=O)N3CCOCC3)c2c1=O
O=S1(=O)CC(N2CCSCC2)CN1Cc1cn(Cc2cccc(Cl)c2)nn1 (configuration not stated)
COc1ccc(NC(=O)CCCOc2ccc(C(C)=O)cc2)cc1S(=O)(=O)N1CCCCC1
CCN1CCCC1CNC(=O)c1cc2c(=O)n(C)c3ccccc3c2n1C (configuration not stated)
COCCN(CCOC)S(=O)(=O)c1ccc(/C(O)=C(\C#N)c2nc3ccccc3[nH]2)cc1
CSc1ncnc2c1ncn2CCCNCC(C)c1ccccc1 (configuration not stated)
CC(C)(C)OC(=O)Nc1ccc([C@@H](NC(=O)OC(C)(C)C)C(=O)OC(C)(C)C)cc1
Cc1ccc(S(=O)(=O)NN=C2CC(C)(C)CC(=O)C2(C)C)cc1
CSc1ccc(CN2CCC2(C)C(=O)Nc2ccc(C)c(O)c2)cc1 (configuration not stated)
Cc1c(C(=O)NCC2CC2)sc(=O)n1Cc1cccc(F)c1
COc1ccc(N(CC(=O)Nc2ccc(F)c(F)c2)S(=O)(=O)c2c(C)[nH]c(=O)[nH]c2=O)cc1
Cc1ccc(S(=O)(=O)CCC(=O)OCC(=O)N(C)Cc2ccccc2)cc1
O=C1OCCC1=COCCCCOC=C1CCOC1=O
CCN([C@H](CO)C(C)C)S(=O)(=O)c1ccccc1Br
Cc1cc(Br)cn2c(Cc3cccc(F)c3)c(-c3cccc(Br)c3)nc12
COCOCCn1cc(CN2CCS(=O)(=O)N(Cc3ccc(-c4cccc(N(C)C)c4)cc3)C(CC(C)C)C2=O)nn1 (configuration not stated)
Cc1ccc(-n2ncc3c2ncn2nc(-c4ccco4)nc32)c(C)c1
CCCN(CCC)CCNC(=O)c1cc2c(C)nc3ccccc3c2o1
Cc1ccccc1S(=O)(=O)NC(=O)C1(C)CCN1C(=O)Cc1ccc(Cl)cc1Cl (configuration not stated)
CCCCOc1ccc(CSC(=N)N)cc1[N+](=O)[O-]
CC(=O)c1nn(-c2ccc(OC(F)(F)F)cc2)nc1Nc1ccccc1
CC(C)[C@H](NC(=O)c1ccccc1F)C(=O)Nc1cccc(S(=O)(=O)N2CCOCC2)c1
CCCC(=O)C1CCN(Cc2ccccc2)CC1
CO[C@@H]1CN(C)C(=O)c2cc(NC(=O)C3CC3)ccc2OC[C@H](C)N(C(=O)CN2CCOCC2)C[C@@H]1C
O=C(CC(c1ccccc1)c1cc(Cl)ccc1O)NCCN1CCOCC1 (configuration not stated)
COc1cccc(NC(=O)CN(C)C(=O)/C=C/c2cc(OC)ccc2OC)c1
CCNC(=O)C1CCCN(C(=O)c2ccc(OC)cc2OC)CC1 (configuration not stated)
O=C(OCCOc1ccccc1F)c1cc(S(=O)(=O)N2CCOCC2)ccc1F
Cc1cccc(C(=O)N2CCN(S(=O)(=O)N3CCCCC3)CC2)c1
Cc1nc2ccccc2nc1N/N=C/c1ccc(O)cc1O
Cc1ccc(C(=O)N[C@H](C(=O)N2CCN(c3ncccn3)CC2)C(C)C)cc1
CCCN(CC(=O)Nc1ccccc1C)C(=O)c1cc(=O)[nH]c2ccccc12
COc1ccc(-c2nc3ccc(Br)cn3c2Cc2ccc(C)cc2)cc1OC
COCCNc1nc(Nc2ccccc2Cl)c2sc(-c3ccccc3)cc2n1
COc1ccc(N2CCC(N3CCN(C)C(CCO)C3)CC2)cc1 (configuration not stated)
OC[C@@H]1CN(Cc2ccc(F)cc2)C[C@H](n2cnc3c(NC4CCCC4)ncnc32)O1
CSc1ncccc1C(=O)NCC(c1ccco1)N1CCCCC1 (configuration not stated)
CCCN1CCc2nc(N3CCN(C)CC3)ncc2C1
COc1ccc(-c2sc3ccccc3c2-c2ccc(OCCN3CCOCC3)cc2)cc1
CC(=O)Nc1cnc(-c2ccc(O)cc2C)cn1
Cc1ccc(NC(=O)COC(=O)C2CC2)cc1S(=O)(=O)N1CCOCC1
COc1ccccc1CNC(=O)Cn1cc2c(n1)CCCC2

Activity change, negative = inhibition, inactive:
Cc1cc(C(=O)N/N=C\C(Br)=C\c2ccccc2)c(C)o1 5.04% [at 7.66 µM]
O=C(NCc1ccc(Cl)cc1)NCc1ccc(Cl)cc1 -0.855% [at 7.66 µM]
